Source: the supplement of paper PMC10849652
Of roughly 7,900 targets only a part is listed; those with a hit were picked by preference. About 0.6% of all pairs of compound and target were hits. Unmarked numbers belong to inactive results.

Experiments:
Assay in all cases: log2 fold change, soluble protein after heating vs DMSO (PISA); higher = thermal stabilisation; K562 cells, 10 uM, 30 min; active = over 0.2 and 3.5 SD of the protein, either way, in both replicates (recomputed)
IRAK-1-4 Inhibitor I = compound: C1COCCN1CCN2C3=CC=CC=C3N=C2NC(=O)C4=CC(=CC=C4)[N+](=O)[O-] [IRAK-1-4 Inhibitor I]
Outline: (§1)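 Soluble protein was defined as the supernatant after 21,000xg for 90 min. It came from K562 cells at 2×10^6 cells/mL given 10 μM compound for 30 min, heated in aliquots for 3 min across 48°C-58°C, pooled, and extracted in PBS with 0.5% NP-40 at 4°C, and was quantified by TMTpro 16plex LC-MS/MS with equalised channel sums. Thermal stability against control samples, from duplicates, is reported as log2 fold change.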

ibrutinib = compound: C=CC(=O)N1CCC[C@@H](n2nc(-c3ccc(Oc4ccccc4)cc3)c3c(N)ncnc32)C1 [ibrutinib]
Outline: as §1

[1] = compound: CC(=O)c1cnc2ccc(-c3cc(Cl)c(O)c(Cl)c3)nc2c1N[C@H]1CC[C@H](CN(C)C)CC1
Outline: as §1

ralimetinib = compound: CC(C)(C)Cn1c(N)nc2ccc(-c3[nH]c(C(C)(C)C)nc3-c3ccc(F)cc3)nc21 [ralimetinib]
Outline: as §1

[2] = compound: CC(C)(O)CC(=O)NCCn1ccc2ncnc(Nc3ccc(Oc4cccc(C(F)(F)F)c4)c(Cl)c3)c21
Outline: as §1

[3] = compound: CC(C)C1=C2N=C(C=C(N2N=C1)NCC3=CC=CC=C3)NCCCCCCN
Outline: as §1

[4] = compound: CC(C)C[C@@H](C=O)NC(=O)[C@H](CC(C)C)NC(=O)[C@H](CC(C)C)NC(=O)OCc1ccccc1
Outline: as §1

pinometostat = compound: CC(C)N(C[C@H]1O[C@@H](n2cnc3c(N)ncnc32)[C@H](O)[C@@H]1O)[C@H]1C[C@@H](CCc2nc3cc(C(C)(C)C)ccc3[nH]2)C1 [pinometostat]
Outline: as §1

[5] = compound: CC1=C(C(CC(=O)N1)C2=CC=C(C=C2)C(F)(F)F)C(=O)NC3=C(C=C4C(=C3)C=NN4)F
Outline: as §1

[6] = compound: CC1=C(C=C(C=C1)NC(=O)C2=CC(=CC=C2)C(C)(C)C#N)NC3=CC4=C(C=C3)N=CN(C4=O)C
Outline: as §1

[7] = compound: CC1=C(C=C(C=C1)NC(=O)C2=CC(=CC=C2)N(C)C)NC(=O)C3=CC=C(C=C3)O
Outline: as §1

[8] = compound: CC1=NC(=CC=C1)C2=C(N=C(N2)C(C)(C)C)C3=CC4=NC=CN=C4C=C3
Outline: as §1

Nexturastat A = compound: CCCCN(Cc1ccc(C(=O)NO)cc1)C(=O)Nc1ccccc1 [Nexturastat A]
Outline: as §1

vemurafenib = compound: CCCS(=O)(=O)Nc1ccc(F)c(C(=O)c2c[nH]c3ncc(-c4ccc(Cl)cc4)cc23)c1F [vemurafenib]
Outline: as §1

[9] = compound: CCCc1cc(C)[nH]c(=O)c1CNC(=O)c1cc(-c2ccnc(N3CCN(C)CC3)c2)cc2c1cnn2C(C)C
Outline: as §1

givinostat = compound: CCN(CC)Cc1ccc2cc(COC(=O)Nc3ccc(C(=O)NO)cc3)ccc2c1 [givinostat]
Outline: as §1

barasertib = compound: CCN(CCCOc1ccc2c(Nc3cc(CC(=O)Nc4cccc(F)c4)[nH]n3)ncnc2c1)CCOP(=O)(O)O [barasertib]
Outline: as §1

[10] = compound: CC1=C(C2=C(C=C1)C(=O)C3=CC=CC=C3N2CCCN)C
Outline: as §1

[11] = compound: CC1=CC=C(C=C1)SC2=C3C=C(SC3=CN=C2)C(=O)N
Outline: as §1

[12] = compound: CCCS(=O)(=O)Nc1ccc(F)c(C(=O)c2c[nH]c3ncc(Cl)cc23)c1F
Outline: as §1

Sequence of UniProt Q4G0T1 (Q4G0T1 whole entry, looked up): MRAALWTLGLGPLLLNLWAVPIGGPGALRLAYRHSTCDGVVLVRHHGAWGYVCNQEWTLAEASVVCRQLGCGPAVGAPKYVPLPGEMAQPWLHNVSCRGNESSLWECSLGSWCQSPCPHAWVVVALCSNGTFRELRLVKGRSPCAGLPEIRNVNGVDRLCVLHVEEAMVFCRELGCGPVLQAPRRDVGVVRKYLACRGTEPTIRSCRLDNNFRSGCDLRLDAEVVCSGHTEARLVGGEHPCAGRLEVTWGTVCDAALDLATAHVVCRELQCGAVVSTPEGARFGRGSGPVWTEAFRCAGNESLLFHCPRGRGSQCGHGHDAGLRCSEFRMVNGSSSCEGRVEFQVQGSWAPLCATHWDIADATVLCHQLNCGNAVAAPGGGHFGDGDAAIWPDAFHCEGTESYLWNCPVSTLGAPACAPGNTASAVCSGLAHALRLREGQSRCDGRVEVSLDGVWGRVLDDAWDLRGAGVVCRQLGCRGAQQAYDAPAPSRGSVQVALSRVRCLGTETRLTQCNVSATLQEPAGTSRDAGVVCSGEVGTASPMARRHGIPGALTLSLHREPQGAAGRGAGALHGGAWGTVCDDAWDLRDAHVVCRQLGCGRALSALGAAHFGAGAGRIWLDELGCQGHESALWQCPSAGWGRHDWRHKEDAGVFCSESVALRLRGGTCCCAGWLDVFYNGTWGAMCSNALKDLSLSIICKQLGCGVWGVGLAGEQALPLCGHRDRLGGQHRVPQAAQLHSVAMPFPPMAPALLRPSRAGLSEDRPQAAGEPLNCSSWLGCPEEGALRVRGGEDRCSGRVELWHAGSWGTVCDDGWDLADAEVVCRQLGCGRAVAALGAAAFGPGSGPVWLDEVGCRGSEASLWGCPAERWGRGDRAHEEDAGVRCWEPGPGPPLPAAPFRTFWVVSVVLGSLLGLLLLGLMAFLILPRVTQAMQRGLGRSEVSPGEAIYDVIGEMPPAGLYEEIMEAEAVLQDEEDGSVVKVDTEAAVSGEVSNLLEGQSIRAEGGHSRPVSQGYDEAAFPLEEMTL
Sequence of UniProt P51956 (P51956 whole entry, looked up): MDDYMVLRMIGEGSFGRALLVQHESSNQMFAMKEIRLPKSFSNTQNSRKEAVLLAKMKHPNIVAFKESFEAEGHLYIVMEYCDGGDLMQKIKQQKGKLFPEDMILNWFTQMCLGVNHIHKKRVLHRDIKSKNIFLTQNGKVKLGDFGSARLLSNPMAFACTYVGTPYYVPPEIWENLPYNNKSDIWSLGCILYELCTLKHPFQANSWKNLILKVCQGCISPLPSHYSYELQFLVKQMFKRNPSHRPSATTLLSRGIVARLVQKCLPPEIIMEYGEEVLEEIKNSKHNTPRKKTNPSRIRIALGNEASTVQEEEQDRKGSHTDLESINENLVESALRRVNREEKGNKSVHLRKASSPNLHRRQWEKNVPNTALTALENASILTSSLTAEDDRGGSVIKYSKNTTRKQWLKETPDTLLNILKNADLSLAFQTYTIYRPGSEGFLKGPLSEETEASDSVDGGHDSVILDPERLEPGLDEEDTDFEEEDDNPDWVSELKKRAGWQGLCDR
Sequence of UniProt Q6N063 (Q6N063 whole entry, looked up): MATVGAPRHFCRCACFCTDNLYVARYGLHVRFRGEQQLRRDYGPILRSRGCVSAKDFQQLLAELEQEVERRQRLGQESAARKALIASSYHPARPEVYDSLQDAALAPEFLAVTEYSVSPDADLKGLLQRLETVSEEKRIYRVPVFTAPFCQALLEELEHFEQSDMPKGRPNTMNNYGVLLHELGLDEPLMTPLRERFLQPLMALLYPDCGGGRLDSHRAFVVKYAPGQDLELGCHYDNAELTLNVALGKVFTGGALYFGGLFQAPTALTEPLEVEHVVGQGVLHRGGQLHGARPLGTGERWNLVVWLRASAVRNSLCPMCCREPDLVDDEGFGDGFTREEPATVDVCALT
Sequence of UniProt Q8N5F7 (Q8N5F7 whole entry, looked up): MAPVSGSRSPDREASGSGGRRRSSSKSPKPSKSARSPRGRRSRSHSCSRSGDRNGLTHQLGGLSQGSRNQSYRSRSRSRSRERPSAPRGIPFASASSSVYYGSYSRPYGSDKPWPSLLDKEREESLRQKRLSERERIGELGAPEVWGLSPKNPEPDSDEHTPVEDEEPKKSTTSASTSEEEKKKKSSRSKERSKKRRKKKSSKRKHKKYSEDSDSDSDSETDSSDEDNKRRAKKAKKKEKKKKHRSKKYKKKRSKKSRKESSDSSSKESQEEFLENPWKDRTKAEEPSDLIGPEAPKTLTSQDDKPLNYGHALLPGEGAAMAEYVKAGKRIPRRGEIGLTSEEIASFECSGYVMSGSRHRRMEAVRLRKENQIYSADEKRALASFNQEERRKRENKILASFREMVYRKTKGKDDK
Sequence of UniProt Q9UI43 (Q9UI43 whole entry, looked up): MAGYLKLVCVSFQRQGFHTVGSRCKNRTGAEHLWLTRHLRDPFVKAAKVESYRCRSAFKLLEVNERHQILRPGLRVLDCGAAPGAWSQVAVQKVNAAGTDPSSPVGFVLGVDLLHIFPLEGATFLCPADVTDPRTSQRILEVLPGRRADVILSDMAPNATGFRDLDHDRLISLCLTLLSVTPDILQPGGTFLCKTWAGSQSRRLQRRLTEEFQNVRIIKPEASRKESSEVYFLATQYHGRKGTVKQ
Sequence of UniProt P48645 (P48645 whole entry, looked up): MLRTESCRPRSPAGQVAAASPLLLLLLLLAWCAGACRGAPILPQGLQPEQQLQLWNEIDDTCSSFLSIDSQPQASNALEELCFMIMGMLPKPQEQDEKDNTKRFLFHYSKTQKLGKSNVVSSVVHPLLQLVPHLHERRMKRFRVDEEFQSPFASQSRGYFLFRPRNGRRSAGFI
Sequence of UniProt Q68DK7 (Q68DK7 whole entry, looked up): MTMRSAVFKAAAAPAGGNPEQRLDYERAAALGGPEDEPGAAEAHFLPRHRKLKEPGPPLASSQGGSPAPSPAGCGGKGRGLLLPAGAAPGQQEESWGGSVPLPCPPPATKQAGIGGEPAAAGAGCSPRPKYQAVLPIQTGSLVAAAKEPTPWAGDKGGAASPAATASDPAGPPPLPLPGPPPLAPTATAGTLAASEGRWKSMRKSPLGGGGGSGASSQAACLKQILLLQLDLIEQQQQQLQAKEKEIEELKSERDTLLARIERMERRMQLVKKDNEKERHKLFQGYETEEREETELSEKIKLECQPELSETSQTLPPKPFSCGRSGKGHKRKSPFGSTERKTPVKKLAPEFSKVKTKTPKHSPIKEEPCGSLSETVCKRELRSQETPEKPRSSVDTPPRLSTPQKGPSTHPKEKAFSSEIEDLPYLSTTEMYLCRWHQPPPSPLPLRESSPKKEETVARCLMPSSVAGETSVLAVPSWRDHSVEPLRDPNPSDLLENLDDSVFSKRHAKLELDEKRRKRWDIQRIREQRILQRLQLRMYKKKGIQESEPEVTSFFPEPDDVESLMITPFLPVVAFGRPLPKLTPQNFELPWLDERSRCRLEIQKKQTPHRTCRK
Sequence of UniProt Q86UD1 (Q86UD1 whole entry, looked up): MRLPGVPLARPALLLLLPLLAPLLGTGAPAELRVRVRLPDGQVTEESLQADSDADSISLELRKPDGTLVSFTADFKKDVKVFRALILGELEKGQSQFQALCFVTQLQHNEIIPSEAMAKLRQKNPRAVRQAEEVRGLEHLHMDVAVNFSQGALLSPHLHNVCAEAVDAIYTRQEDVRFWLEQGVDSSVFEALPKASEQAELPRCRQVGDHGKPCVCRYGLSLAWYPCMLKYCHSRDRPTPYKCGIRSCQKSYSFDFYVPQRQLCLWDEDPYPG
Sequence of UniProt Q92692 (Q92692 whole entry, looked up): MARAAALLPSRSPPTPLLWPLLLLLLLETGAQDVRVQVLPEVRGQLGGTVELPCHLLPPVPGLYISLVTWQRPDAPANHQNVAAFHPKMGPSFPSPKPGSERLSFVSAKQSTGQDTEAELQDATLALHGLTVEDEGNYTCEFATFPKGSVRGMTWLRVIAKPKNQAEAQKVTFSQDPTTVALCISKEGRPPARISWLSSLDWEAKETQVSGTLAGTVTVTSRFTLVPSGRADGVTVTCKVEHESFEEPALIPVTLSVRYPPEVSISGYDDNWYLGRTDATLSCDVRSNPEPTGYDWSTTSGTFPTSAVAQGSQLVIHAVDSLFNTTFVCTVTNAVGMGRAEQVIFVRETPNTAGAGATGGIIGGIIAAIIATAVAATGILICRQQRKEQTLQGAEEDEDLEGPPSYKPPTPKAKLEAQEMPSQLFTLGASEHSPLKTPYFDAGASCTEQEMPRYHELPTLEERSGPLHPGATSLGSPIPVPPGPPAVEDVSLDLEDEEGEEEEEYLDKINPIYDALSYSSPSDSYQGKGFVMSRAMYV
Sequence of UniProt Q9HCD5 (Q9HCD5 whole entry, looked up): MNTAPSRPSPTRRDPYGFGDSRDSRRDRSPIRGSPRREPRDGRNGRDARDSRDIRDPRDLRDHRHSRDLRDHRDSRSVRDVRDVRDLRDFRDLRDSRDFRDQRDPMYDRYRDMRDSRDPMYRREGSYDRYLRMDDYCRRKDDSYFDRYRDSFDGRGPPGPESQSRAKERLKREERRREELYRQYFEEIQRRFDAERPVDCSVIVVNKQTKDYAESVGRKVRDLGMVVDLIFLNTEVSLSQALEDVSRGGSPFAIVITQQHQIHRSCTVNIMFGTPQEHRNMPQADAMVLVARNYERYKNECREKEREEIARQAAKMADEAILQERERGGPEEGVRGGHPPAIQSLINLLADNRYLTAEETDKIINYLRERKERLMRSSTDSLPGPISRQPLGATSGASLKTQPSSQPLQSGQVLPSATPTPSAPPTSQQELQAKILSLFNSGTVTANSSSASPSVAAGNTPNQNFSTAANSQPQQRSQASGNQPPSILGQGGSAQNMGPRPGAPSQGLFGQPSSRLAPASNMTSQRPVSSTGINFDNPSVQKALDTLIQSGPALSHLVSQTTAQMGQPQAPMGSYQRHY
Sequence of UniProt B2RBV5 (B2RBV5 whole entry, looked up): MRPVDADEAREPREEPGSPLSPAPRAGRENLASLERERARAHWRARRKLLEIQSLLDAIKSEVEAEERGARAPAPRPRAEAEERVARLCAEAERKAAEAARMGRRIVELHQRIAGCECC

Target | log2 fold change (IRAK-1-4 Inhibitor I) | log2 fold change (ibrutinib) | log2 fold change [1] | log2 fold change (ralimetinib) | log2 fold change [2] | log2 fold change [3] | log2 fold change [4] | log2 fold change (pinometostat) | log2 fold change [5] | log2 fold change [6] | log2 fold change [7] | log2 fold change [8] | log2 fold change (Nexturastat A) | log2 fold change (vemurafenib) | log2 fold change [9] | log2 fold change (givinostat) | log2 fold change (barasertib) | log2 fold change [10] | log2 fold change [11] | log2 fold change [12]
NECTIN2 isoform 2 (UniProt Q92692) | -0.018 | 0.047 | 0.03 | 0.081 | 0.1 | 0.059 | 0.008 | -0.008 | 0 | -0.037 | 0.011 | -0.104 | 0.17 | 0.033 | -0.028 | 0.054 | 0.005 | – | – | –
NDFIP1 (UniProt Q9BT67) | -0.135 | -0.083 | 0.146 | 0.084 | -0.401 | -1.2 (active) | 0.302 | 0.048 | 0.241 | -0.366 | -0.125 | -0.1 | 0.048 | 0.268 | -0.15 | -0.046 | -0.011 | 0.152 | – | –
NME7 (UniProt Q9Y5B8) | 0.056 | -0.054 | -0.038 | 0.095 | -0.116 | -0.066 | 0.059 | 0.065 | – | -0.008 | -0.089 | 0.059 | 0.024 | -0.037 | -0.06 | -0.202 | 0.042 | -0.086 | -0.021 | 0.081
MSL1 (UniProt Q68DK7) | 0.007 | 0.01 | -0.039 | 0.184 | -0.086 | 0.071 | -0.005 | -0.1 | -0.022 | -0.014 | 0.037 | 0.039 | 0.185 | -0.02 | 0.05 | 0.197 | -0.002 | – | -0.026 | -0.001
MT-ND4 (UniProt P03905) | -0.005 | -0.092 | -0.236 | -0.06 | -0.094 | -0.124 | -0.054 | -0.135 | -0.065 | -0.064 | 0.067 | 0.048 | -0.155 | 0.004 | 0.014 | 0.058 | 0.156 | 0.056 | 0.015 | 0.016
OXSM (UniProt Q9NWU1) | 0.032 | 0.064 | 0.017 | 0.008 | 0.031 | 0.041 | -0.025 | -0.067 | -0.023 | -0.023 | -0.057 | 0.003 | -0.061 | 0.01 | -0.03 | -0.234 (active) | -0.034 | -0.011 | 0.023 | 0.045
NMU (UniProt P48645) | -0.052 | 0.027 | 0.034 | 0.063 | 0.011 | 0.123 | 0.313 | -0.106 | 0.03 | – | -0.052 | 0.411 (active) | 0.283 | 0.067 | – | 0.001 | 0.002 | -0.174 | 0.09 | -0.127
NKAP (UniProt Q8N5F7) | 0 | 0.004 | -0.218 | 0.033 | 0.105 | -0.123 | 0.103 | 0.032 | 0.165 | – | 0.233 | 0.052 | 0.042 | 0.073 | 0.15 | 0.044 | -0.165 | -0.022 | 0.017 | 0.046
NA isoform 3 (UniProt Q4G0T1) | 0.007 | -0.1 | -0.146 | -0.118 | – | -0.022 | 0.155 | -0.043 | 0.079 | -0.007 | 0.035 | -0.057 | – | 0.005 | -0.012 | -0.009 | 0.179 | -0.109 | 0.008 | -0.077
OGFOD2 (UniProt Q6N063) | 0.016 | -0.023 | -0.102 | 0.011 | -0.031 | -0.079 | 0.002 | 0.025 | -0.001 | – | -0.007 | -0.091 | 0.117 | 0.001 | 0.037 | -0.041 | 0.059 | -0.073 | – | –
NEK3 (UniProt P51956) | 0.104 | – | -0.184 | -0.168 | -0.015 | 0.127 | 0.098 | -0.015 | -0.028 | 0.058 | -0.055 | -0.108 | -0.033 | 0.089 | -0.063 | -0.013 | – | 0.018 | 0.052 | -0.123
MRM2 (UniProt Q9UI43) | – | – | -0.119 | – | – | -0.075 | – | – | 0.057 | – | – | – | – | 0.047 | – | 0.001 | – | 0.104 | 0.046 | -0.078
NCOA5 (UniProt Q9HCD5) | -0.136 | – | – | -0.012 | – | -0.194 | 0.055 | 0.048 | 0.082 | 0.076 | 0.134 | -0.315 | – | – | – | 0.08 | – | – | 0.099 | -0.096
NUDT7 (UniProt P0C024) | -0.02 | 0.205 | – | -0.52 | -0.467 | 0 | 0.207 | -0.231 | 0.129 | 0.016 | -0.021 | 0.197 | 0.014 | – | – | 0.017 | 0.666 (active) | 0.039 | – | –
OAF (UniProt Q86UD1) | – | – | – | -0.041 | – | 0.009 | -0.013 | – | – | -0.005 | -0.119 | – | – | – | -0.346 | -0.071 | – | – | – | –
MITF (UniProt O75030) | 0.166 | – | -0.212 | – | – | -0.581 (active) | – | 0.074 | 0.158 | 0.005 | – | 0.107 | – | 0.016 | -0.281 | -0.002 | – | – | – | –
MYLK (UniProt Q15746) | -0.051 | -0.101 | – | 0.524 | – | -0.207 | -0.181 | -0.051 | -0.269 | 0.832 (active) | 0.108 | 0.202 | – | 0.081 | -0.154 | -0.132 | 0.032 | -0.136 | -0.013 | -0.01
MOB2 isoform 3 (UniProt Q70IA6) | – | -0.061 | – | 0.039 | -0.15 | -0.01 | -0.021 | – | -0.037 | – | -0.039 | – | -0.149 | – | 0.163 | 0.061 | -0.121 | 0.106 | 0.081 | 0.018
ORC3 (UniProt Q9UBD5) | – | – | -0.031 | – | – | – | – | – | – | – | – | – | – | – | – | – | – | – | – | –
NA (UniProt B2RBV5) | – | 0.069 | – | – | -0.037 | – | – | – | -0.314 | -0.022 | – | – | 0.292 | – | 0.021 | – | 0.002 | – | -0.245 | 0.005
NA, A0A1W2PSA9 | – | – | -0.13 | 0.004 | – | – | 0.122 | – | – | – | 0.108 | – | – | – | – | – | – | -0.27 | – | –
NIPSNAP3B (UniProt Q9BS92) | 0.048 | 0.082 | 0.026 | – | – | 0.045 | – | 0.056 | 0.07 | -0.133 | – | 0.023 | – | 0.065 | -0.001 | -0.088 | 0.016 | 0.049 | 0.049 | 0.016
